Records with an inconclusive call do not appear. Activity calls are given as the source filed them. Calls follow the shape of the dose curve; as a rule, active = well fitted curve in the direction sought with a large enough effect in the signal ratio in the repeat runs (not every such curve was filed as active); inconclusive = weak or mixed curves, or effect the other way; inactive = no such curve, though single readings can be large or run the other way; the % refers to the signal ratio.
The compounds below were run against Estrogen receptor (Homo sapiens) (UniProt P03372) (assay: qHTS assay to identify small molecule antagonists of the estrogen receptor alpha (ER-alpha) signaling pathway (AID 743069)). Conditions: HEK293 ER-alpha-UAS-bla, beta-lactamase ratio, antagonist mode; series mostly up to 69.4 µM.
Chain of Estrogen receptor (Homo sapiens) (P03372 whole entry, looked up): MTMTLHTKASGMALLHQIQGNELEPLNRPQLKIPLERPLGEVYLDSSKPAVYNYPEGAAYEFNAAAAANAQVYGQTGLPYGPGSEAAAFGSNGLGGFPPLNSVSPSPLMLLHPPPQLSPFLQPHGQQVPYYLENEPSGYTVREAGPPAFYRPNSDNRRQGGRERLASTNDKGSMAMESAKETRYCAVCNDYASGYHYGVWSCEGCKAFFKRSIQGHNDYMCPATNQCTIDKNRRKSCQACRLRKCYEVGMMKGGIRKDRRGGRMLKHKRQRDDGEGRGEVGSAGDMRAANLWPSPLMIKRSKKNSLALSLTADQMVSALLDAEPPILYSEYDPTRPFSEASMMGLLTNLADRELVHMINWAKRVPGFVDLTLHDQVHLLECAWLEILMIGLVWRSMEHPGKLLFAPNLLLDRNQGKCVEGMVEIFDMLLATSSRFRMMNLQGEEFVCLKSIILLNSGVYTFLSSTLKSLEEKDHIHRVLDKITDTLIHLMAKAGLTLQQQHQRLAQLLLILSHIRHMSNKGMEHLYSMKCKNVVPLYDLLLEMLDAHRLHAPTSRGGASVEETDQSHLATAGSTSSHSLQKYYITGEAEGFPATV
Excerpt: National Center for Advancing Translational Sciences [NCATS]
NIH Chemical Genomics Center [NCGC]
U.S. Environmental Protection Agency [EPA]
National Institutes of Environmental Health Sciences [NIEHS]
National Toxicology Program [NTP]
U.S. Food and Drug Administration [FDA]
Estrogen receptor (ER), a nuclear hormone receptor, plays an important role in development, metabolic homeostasis and reproduction. Two subtypes of ER, ER-alpha and ER-beta have similar expression patterns with some uniqueness in both types. Endocrine disrupting chemicals (EDCs) and their interactions with steroid hormone receptors like ER causes disruption of normal endocrine function. To identify the compounds that inhibit ER signaling, an ER-alpha-UAS-bla GripTiteTM cell line (Invitrogen, Carlsbad, CA, USA) containing a beta-lactamase reporter gene under the control of an Upstream Activator Sequence (UAS) stably integrated into HEK293 cells was used to screen the Tox21 10K compound library.
Tox21 Assay Protocol Summary:
ER-alpha-bla cells were cultured in assay medium containing 2% charcoal stripped FBS overnight in the culture flasks before the assay was performed. The cells were dispensed at 5,000 cells/5 uL of assay medium per well into black wall/clear-bottom 1536-well plates using a Multidrop Combi (ThermoFisher Scientific, Waltham, MA) dispenser. After the assay plates were incubated at a 37C and 5% CO2 for 4 hr, 23 nL of compounds dissolved in DMSO, positive controls or DMSO only was transferred to the assay plate by a Pintool station (Kalypsys, San Diego, CA), followed by addition of 1 uL of 17beta-estradiol in assay medium using a Flying Reagent Dispenser (Aurora Discovery, San Diego, CA). The plates were incubated at 37C and 5% CO2 for 18 hr. Then 1 uL of LiveBLAzerTM B/G FRET substrate was added using a Flying Reagent Dispenser, the plates were incubated at room temperature for 2 hours, and fluorescence intensity was measured by an Envision plate reader (PerkinElmer, Shelton, CT).
% is scaled to controls: 0 for no effect and ±100 for the full control effect.

| SMILES | outcome | activity, negative = inhibition |
| --- | --- | --- |
| CN(C)CCc1c[nH]c2ccc(C[C@H]3COC(=O)N3)cc12 | inactive |  |
| C=CC(C)(CCC=C(C)C)OC(=O)C(C)C (stereo not given) | inactive |  |
| CCCCCCCC(=O)N(C)C | inactive |  |
| CC[C@@]1(c2ccccc2)NC(=O)N(C)C1=O | inactive |  |
| N[C@H]1C(O)O[C@H](CO)[C@@H](O)[C@@H]1O (stereo not given in full) | inactive |  |
| CC(=O)Nc1ccc(OCCOCCOc2ccc(NC(C)=O)cc2)cc1 | inactive |  |
| CC(C)=CCC/C(C)=C\C#N | inactive |  |
| C[C@@H]1NC(=O)[C@@H](N)CNC(=O)[C@H](C2CCNC(N)=N2)NC(=O)/C(=C/NC(N)=O)NC(=O)[C@H](CNC(=O)C[C@@H](N)CCCN)NC1=O (stereo not given in full) | inactive |  |
| N=C(N)S(=O)O | inactive |  |
| COCCCOc1cc(C[C@@H](C[C@H](N)[C@@H](O)C[C@H](C(=O)NCC(C)(C)C(N)=O)C(C)C)C(C)C)ccc1OC | inactive |  |
| CCN(CC)CC | inactive |  |
| CN1C(CCl)Nc2cc(Cl)c(S(N)(=O)=O)cc2S1(=O)=O (stereo not given) | inactive |  |
| Cc1ccc(O)c([N+](=O)[O-])c1 | inactive |  |
| Cc1ccc(NC(N)=O)cc1 | inactive |  |
| CC(=O)OC/C=C(/C)CCC=C(C)C | inactive |  |
| O=C(OOC(=O)c1ccccc1)c1ccccc1 | inactive |  |
| CCCCOCCCC | inactive |  |
| COc1cc2nc(N3CCN(C(=O)C4CCCO4)CC3)nc(N)c2cc1OC (stereo not given) | inactive |  |
| O=C(O)COc1ccc2ccccc2c1 | inactive |  |
| NNC(=O)CCCCC(=O)NN | inactive |  |

| SMILES | outcome | activity, negative = inhibition |
| --- | --- | --- |
| O=P(O)(O)C(O)(Cc1cccnc1)P(=O)(O)O | inactive |  |
| C/C=C/C(=O)CCCC | inactive |  |
| CC(C)(C)C(=O)NCCCC(=O)O | inactive |  |
| CCCc1ccc(O)c(OC)c1 | inactive |  |
| Cc1ccc(OC(=O)CC(C)C)cc1 | inactive |  |
| Cc1cc(C)c(N)c(Cl)c1 | inactive |  |
| Cc1ccc2cccnc2c1 | inactive |  |
| C=CCn1cc[n+](C)c1 | inactive |  |
| CCCC(=O)CC | inactive |  |
| Cc1cccc(N)n1 | inactive |  |
| CC(C)(C)OC(=O)c1ccccc1C(=O)O | inactive |  |
| Cc1ccccc1C#N | inactive |  |
| CCCCCCCCCCCCCCCCN(C)C |  | -6.54% [at 6.71 µM] (inactive) |
| CCCCN1C(=O)c2ccccc2C1=O | inactive |  |
| CCNC(=O)C(C)OC(=O)Nc1ccccc1 (stereo not given) | inactive |  |
| CCOC(=O)[C@H](CCc1ccccc1)N[C@H]1CS[C@H](c2cccs2)CN(CC(=O)O)C1=O | inactive |  |
| C[C@@H](CN1CC(=O)NC(=O)C1)N1CC(=O)NC(=O)C1 | inactive |  |
| CCc1ccc(CC)cc1 | inactive |  |
| CC(=O)OC1CCC(C(C)(C)C)CC1 (stereo not given) | inactive |  |
| O=C(O)/C=C(\CC(=O)O)C(=O)O | inactive |  |
